# In the library only some 3.1% were active in any assay of this set; here they are far more common.
# BoNT F protease: blocks Botulinum neurotoxin F light chain protease; 0.22% of 360,000 active; Multiplex microsphere protease cleavage assay, flow cytometry; inhibition, % at 10 µM; in the data active = inhibition above about 35%, passing the limit was not always enough; inconclusive = no clear call, values can overlap the other calls; also: plate controls were buffer without enzyme for full effect and enzyme alone for no effect
# BoNT-A LC inh2: inhibitors of Botulinum neurotoxin A light chain protease. 0.17% of 360,000 active. inhibition, % at 10 µM. multiplex microsphere protease substrate cleavage, flow cytometry. AID 588499; also: plate controls were buffer without enzyme for full effect and enzyme alone for no effect
# Bead autofluor: flagged as autofluorescent in microsphere protease counterscreen | fluorescence intensity (no concentration beside the values) | compound autofluorescence counterscreen, microsphere flow cytometry; hits give high values | 3.1% of 360,000 active | AID 624483; in the data active = fluorescence intensity above about 16000; inconclusive = no clear call, values can overlap the other calls
# Anthrax LF inh2: blocks Bacillus anthracis lethal factor protease; AID 588501; P15917; inhibition, % at 10 µM; 0.12% of 360,000 active; multiplex microsphere protease cleavage assay, LF; also: plate controls were buffer without enzyme for full effect and enzyme alone for no effect
# PriA SSB inh: K. pneumoniae PriA-SSBct interaction inhibition. AID 1272365. AlphaScreen SSBct-PriA binding, biotinylated peptide. inhibition, % at 33 µM. 0.6% of 430,000 active; in the data active = inhibition mostly above about 37%, no sharp cut-off; inactive = mostly below about 20%;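 also: plate controls were negative control peptide for no effect and reference peptide for full effect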
# Numbers without * were called inactive; ? = inconclusive; · = no result given. Rule as the data show it, unless noted: active = inhibition above about 30%; inconclusive = no clear call, values can overlap the other calls; inactive = below that.
SMILES,BoNT F protease,BoNT-A LC inh2,Bead autofluor,Anthrax LF inh2,PriA SSB inh
CCC(COC)Oc1cc(NCc2ccccc2)c2ncn(C(C)C)c2c1 (stereo unspecified),-7,0,3744,-1,63*
CSc1nnc(C)c(=O)[nH]1,-8,-5,25237*,-2,-3
Cc1nc2ccccc2c(=O)n1-c1ccc(F)c(NS(=O)(=O)c2ccccc2Cl)c1,·,·,·,·,-8
Cc1cccc(N(C)S(=O)(=O)c2ccc3[nH]c(=O)c(=O)[nH]c3c2)c1,-1,?,16965*,4,-5
O=C(Nc1ccc(Cl)cc1)N1CCC(c2nc(-c3ccc(F)cc3)no2)CC1,-4,-2,24171*,-2,-20
Cc1ccc(CS(=O)Cc2ccc(C(=O)NCc3ccc4c(c3)OCO4)o2)cc1 (stereo unspecified),0,-1,5404,0,-13
O=C(NCCN1CCOCC1)C(=O)Nc1ccc(N2CCCS2(=O)=O)cc1,·,·,·,·,-1
Cc1ccc(-c2cc(C)nc3ncnn23)cc1,-4,1,5859,-6,-9
O=C(OCn1ncc(Cl)c(Cl)c1=O)c1cccc(C(F)(F)F)c1,1,1,22357*,-2,-1
CN(C)Cc1nc2ccccc2c(=O)n1CC#N,-4,-1,3186,-1,-4
Cc1cc(C)c(S(=O)(=O)NC[C@@](O)(c2ccccc2)C2CC2)cc1C,·,·,·,·,-11
c1cncc(CSc2nnc(-c3ccco3)o2)c1,·,·,·,·,-8
COc1ccc(NC(=O)CSc2nnc(-c3ccccc3C)n2N)cc1OC,-1,?,22260*,-1,-6
N#C/C(=C/c1ccc(Sc2nc3ccccc3[nH]2)o1)c1ccccc1F,-4,?,16534*,-2,6
Cc1cccc(NS(=O)(=O)c2ccc(C3CCCCC3)cc2)n1,-3,-2,22937*,0,-6
N#Cc1nc(Cc2ccccc2)oc1NCc1cccnc1,6,-1,2381,2,-4
N#Cc1c(N(CCO)CCO)nc(N)c2c(N)nc3c(c12)CC(=O)N3CC1CCCO1 (stereo unspecified),1,3,3281,4,31
CC(=O)Nc1ccc(SCCCC(=O)NCC2CCCO2)nn1 (stereo unspecified),·,·,·,·,1
Nc1ccc2nc(CCCCCCCCc3nc4ccc(N)cc4[nH]3)[nH]c2c1,-38,0,3084,-10,49*
CC[C@@H](C(=O)Nc1cc(N2CCOCC2)ncn1)c1ccccc1,·,·,·,·,-7
CC1(C)CC(=O)c2cn3nc(C(F)(F)F)nc3nc2C1,17,1,8301,2,2
COc1cc(/C=C2/C(=N)N3C=CSC3=NC2=O)ccc1OCCCOc1ccccc1C,37*,5,4133,5,-12
O=C(Nc1cccc(C(F)(F)F)c1)c1cccn(Cc2ccc3c(c2)OC(F)(F)O3)c1=O,-2,-2,20449*,0,-9
CCC1(C)Cc2c(sc3nn[nH]c(=O)c23)CO1 (stereo unspecified),-2,-1,16707*,-1,-13
Cc1noc(C)c1CSc1nc2ccccc2s1,-8,1,5154,-1,-30
SMILES,BoNT F protease,BoNT-A LC inh2,Bead autofluor,Anthrax LF inh2,PriA SSB inh
CC(O)(CNC(=O)C(=O)NC1CCCC1)c1cc2ccccc2o1 (stereo unspecified),·,·,·,·,-30
O=C(Nc1ccccc1)c1ccc(Cn2cc(C(F)(F)F)ccc2=O)cc1,-8,-1,6376,-4,0
CCNc1nc(NCC)nc(OCCNS(=O)(=O)c2cc(C)ccc2C)n1,-4,?,21064*,1,-10
NC(=O)COC(=O)CCCc1nc2ccccc2s1,1,2,21657*,-2,-3
Cc1cccc2sc(NCc3cccnc3)nc12,·,·,·,·,13
O=C(/C=C/c1cccs1)Nc1nnc(-c2ccccc2Cl)o1,·,·,·,·,8
CCc1ccc(C(=O)OCC(=O)N(CCOC)c2c(N)n(Cc3ccccc3)c(=O)[nH]c2=O)cc1,47*,11,5761,12,8
COc1cc(C)c(C)cc1S(=O)(=O)NCCCn1nc(-c2ccc(F)cc2)ccc1=O,·,·,·,·,9
Cc1ccc(Cn2c(CO)cnc2SCCC(C)C)cc1,·,·,·,·,29
COc1ccc(CCn2c(=S)[nH]c3cc(C(=O)NCc4ccco4)ccc3c2=O)cc1OC,-2,-4,20732*,1,7
C=CCn1c(SCC(=O)NCc2ccc3c(c2)OCO3)nc2scc(-c3ccc(F)cc3)c2c1=O,12,1,6920,7,-4
COc1ccc(S(=O)(=O)CCC(=O)N(Cc2ccccc2)Cc2ccccc2)cc1,·,·,·,·,-3
COc1cccc2cccnc12,·,·,·,·,-13
O=C(CN1C(=O)NC2(CCCCCC2)C1=O)c1ccc(F)cc1,?,?,?,?,-2
Nc1c(Cl)ncnc1NN=Cc1ccccn1,·,·,·,·,110*
O=C(CSc1ccccc1)N(CCn1cccn1)c1nc2ccccc2s1,·,·,·,·,-35
O=C(NC(Cc1ccccc1)C(=O)O)c1ccccc1 (stereo unspecified),10,0,4594,-5,-8
COC(=O)c1ccc(NS(=O)(=O)c2ccc(OC)cc2)cc1,0,?,22817*,-1,-3
Cc1cc(C(=O)N2CCN(C/C=C/c3ccccc3)CC2)no1,0,1,19463*,1,2
O=C(Cc1ccccc1)Nc1cccc(N2CCCC2)c1,-25,?,22002*,-8,-7
COc1cc(=O)n(-c2ccccc2)nc1C(=O)Nc1ccccc1-c1cn2ccccc2n1,·,·,·,·,-17
CCN1CCCc2cc(CCNC(=O)Nc3ccc(OC)c(OC)c3)ccc21,·,·,·,·,70*
COc1ccc(OC)c(S(=O)(=O)Nc2ccc(Oc3ccccc3)cc2)c1,-1,2,21725*,-11,-19
CC(=O)Nc1ccc(S(=O)(=O)N2CCN(CCCOc3ccccc3Cl)CC2)cc1,-4,0,5838,-2,0
Cc1cc(NC(=O)c2ccccc2F)n(-c2nc3c(F)cccc3s2)n1,·,·,·,·,1
SMILES,BoNT F protease,BoNT-A LC inh2,Bead autofluor,Anthrax LF inh2,PriA SSB inh
C=CCn1c(CNC(=O)c2cccs2)nnc1SCC(=O)c1ccc(Br)cc1,-1,-1,23917*,0,-15
CCOC(=O)c1sc(NS(=O)(=O)c2ccccc2)nc1C,3,0,8457,-2,-1
COc1cccc2cc(-c3nnc(SCC(=O)NCc4ccccc4)n3C)oc12,6,?,22828*,2,-18
CC1(C)CC(=O)C2=C(C1)OC(N)=C(C#N)C2C1CC=CCC1 (stereo unspecified),-1,3,22645*,0,-1
CN(CCCCC(=O)C=NO)Cc1ccccc1,·,·,·,·,-17
COc1ccc(C2(CNC(=O)/C=C/c3ccco3)CCCC2)cc1OC,3,5,19955*,2,6
CC(=O)Nc1ccc(-n2cc(-c3ccccc3)nc2SCSc2nc(-c3ccccc3)cn2-c2ccc(NC(C)=O)cc2)cc1,·,·,·,·,3
O=C(O)Cn1cc(C(=O)c2ccccc2)c2ccccc21,10,9,18398*,2,-5
Cc1ccccc1N1C(=O)CC(=O)NC1=O,-8,-7,21951*,1,-12
CCCCOc1ccc(C(=O)Nc2ccc3c(c2)CC(=O)N3C)cc1,·,·,·,·,14
O=S(=O)(NCCn1ccn2nc(-c3ccco3)cc12)c1ccc(C(F)(F)F)cc1,·,·,·,·,20
COC(=O)CCCc1nc2ccccc2s1,-2,0,2068,-2,-8
O=C(NCCc1c[nH]c2ccccc12)c1nnn(-c2ccccc2)c1-n1cccc1,·,·,·,·,0
O=C(O)CC1(C(F)(F)F)OCCO1,·,·,·,·,-2

# Source: PubChem BioAssay (several laboratories)
